Measurements: PubChem BioAssay (EPA / NIEHS)
Records with an inconclusive call do not appear. Activity calls are given as the source filed them. How the source made its calls, unless noted: active means hit-call score of the fitted dose curve at least 0.9, where 1 is the maximum; inconclusive means response in the unintended direction; inactive means score below 0.9.

Assays:
[1] = molecular target: Estrogen receptor (Homo sapiens) (UniProt P03372); experiment: OT_ERa_GFPERaERE_0120: Odyssey Thera (OT) 2-hour HeLa Transcription Induction Assay for Estrogen Receptor (AID 2283382)
Summary of the method: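 Cells (human cervical HeLa) receive compound, incubate 2 hours, then are imaged for fluorescent reporter induction. Images are quantified by high content analysis, and activity is fitted as gain of signal against DMSO.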

[2] = molecular target: Retinoic acid receptor RXR-alpha (Homo sapiens) (UniProt P19793); experiment: OT_NURR1_NURR1RXRa_0480: Odyssey Thera (OT) 8-hour HEK293T Protein Complementation Assay for Nurr1/retinoid X receptor (RXR) (AID 2283385)
Summary of the method: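 Interaction of bait and prey reconstitutes a functional reporter, whose fluorescence was measured in HEK293T cells dosed with compound for 8 hours. Signal gain relative to DMSO defined the single endpoint.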

[3] = molecular target: Peroxisome proliferator-activated receptor gamma (Homo sapiens) (UniProt P37231); experiment: OT_PPARg_PPARgSRC1_0480: Odyssey Thera (OT) 8-hour Protein-Complementation Assay for Peroxisome Proliferator-activated Receptor Gamma / SRC-1 Co-activator (AID 2283387)
Summary of the method: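 Split-YFP (IFP1/IFP2) PPARg/SRC-1 reporter, HEK293T, 37 °C, 5% CO2; 8 h compound; formaldehyde fix + Draq5; high-content imaging, N/C ratio, ≥350 cells/image, positive direction vs DMSO.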

[4] = molecular target: Peroxisome proliferator-activated receptor gamma (Homo sapiens) (UniProt P37231); experiment: OT_PPARg_PPARgSRC1_1440: Odyssey Thera (OT) 24-hour Protein-Complementation Assay for Peroxisome Proliferator-activated Receptor Gamma/ SRC-1 Co-activator (AID 2283388)
Summary of the method: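 HEK293T transiently transfected with PPARg/SRC-1 split-Venus YFP fusions 48 h before dosing, then treated 24 h at 37C. Fixed cells imaged; nuclear/cytoplasmic 488 nm fluorescence ratio, gain of signal versus DMSO.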

[5] = CEETOX_H295R_11DCORT: CeeTox H295R High-throughput Steroidogenesis Assay for 11-Deoxycortisol (11DCORT) (AID 2283432; active means hit-call score of the fitted dose curve at least 0.9, where 1 is the maximum; inactive means score below 0.9); conditions: actives raise or lower the signal
Summary of the method: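 Steroidogenesis in human H295R cells: 48 h chemical exposure after forskolin priming, 11-deoxycortisol measured by LC-MS/MS.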

[6] = CEETOX_H295R_OHPREG: CeeTox H295R High-throughput Steroidogenesis Assay for OH-Pregnenolone (OHPREG) (AID 2283434; active means hit-call score of the fitted dose curve at least 0.9, where 1 is the maximum; inactive means score below 0.9); conditions: actives raise or lower the signal
Summary of the method: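 Secreted 17alpha-hydroxypregnenolone measured by HPLC-MS/MS after liquid-liquid extraction. Human adrenal H295R cells received 48 h forskolin (10 uM) stimulation before 48 h chemical exposure at 0.1% final DMSO; MTT viability in same wells; bidirectional fit against DMSO.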

[7] = CEETOX_H295R_OHPROG: CeeTox H295R High-throughput Steroidogenesis Assay for OH-Progesterone (OHPROG) (AID 2283435; active means hit-call score of the fitted dose curve at least 0.9, where 1 is the maximum; inactive means score below 0.9;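 on AC50: 17alpha-hydroxyprogesterone secreted into medium measured by HPLC-MS/MS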); conditions: actives raise or lower the signal
Summary of the method: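 Steps: seed H295R cells and adhere overnight; stimulate with 10 uM forskolin for 48 h; replace with chemical-containing medium (0.1% DMSO) for 48 h; extract medium with MTBE; quantify 17alpha-hydroxyprogesterone by reverse-phase C18 HPLC-MS/MS against a 7-point curve.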

[8] = CEETOX_H295R_CORTIC: CeeTox H295R High-throughput Steroidogenesis Assay for Corticosterone (CORTIC) (AID 2283437; active means hit-call score of the fitted dose curve at least 0.9, where 1 is the maximum; inactive means score below 0.9); conditions: actives raise or lower the signal
Summary of the method: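 Medium corticosterone was quantified by tandem mass spectrometry following 48 hours of chemical exposure (0.1% DMSO) in human H295R cells previously stimulated 48 hours with 10 uM forskolin. Viability checked by MTT; chemicals diluted and retested when viability fell below 70%.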

[9] = CEETOX_H295R_CORTISOL: CeeTox H295R High-throughput Steroidogenesis Assay for Cortisol (AID 2283438; active means hit-call score of the fitted dose curve at least 0.9, where 1 is the maximum; inactive means score below 0.9); conditions: actives raise or lower the signal
Summary of the method: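 Cortisol synthesis by H295R cells is measured 48 h after chemical dosing, following a 48 h stimulation with 10 uM forskolin. Hormone is extracted and quantified by HPLC-MS/MS, and activity is fitted bidirectionally against the DMSO control.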

[10] = CEETOX_H295R_DOC: CeeTox H295R High-throughput Steroidogenesis Assay for DOC (AID 2283439; active means hit-call score of the fitted dose curve at least 0.9, where 1 is the maximum; inactive means score below 0.9); conditions: actives raise or lower the signal
Summary of the method: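 Steps: seed H295R, adhere overnight; 10 uM forskolin 48 h; replace with chemical medium (0.1% DMSO) 48 h; collect medium, MTBE extraction, HPLC-MS/MS for DOC. Viability then checked by MTT; cytotoxic chemicals diluted until viability ≥70%.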

[11] = CEETOX_H295R_ESTRADIOL: CeeTox H295R High-throughput Steroidogenesis Assay for Estradiol (AID 2283440; active means hit-call score of the fitted dose curve at least 0.9, where 1 is the maximum; inactive means score below 0.9;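 further: estradiol secreted into medium quantified by LC-MS/MS after dansyl derivatisation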); conditions: actives raise or lower the signal
Summary of the method: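 H295R cells pre-stimulated 48 h with 10 uM forskolin, then exposed 48 h to chemical in 0.1% DMSO. Medium estradiol quantified by MTBE extraction, dansyl derivatisation and HPLC-MS/MS; bidirectional fit versus DMSO; MTT viability required >/=70%.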

[12] = CEETOX_H295R_ESTRONE: CeeTox H295R High-throughput Steroidogenesis Assay for Estrone (AID 2283441; active means hit-call score of the fitted dose curve at least 0.9, where 1 is the maximum; inactive means score below 0.9); conditions: actives raise or lower the signal
Summary of the method: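 Estrone secreted into medium quantified by LC-MS/MS after dansyl chloride derivatization, following 48 h chemical exposure (0.1% DMSO final) of forskolin-prestimulated (10 uM, 48 h) H295R cells; gain or loss fitted against DMSO; MTT viability in same wells.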

[13] = CEETOX_H295R_PROG: CeeTox H295R High-throughput Steroidogenesis Assay for Progesterone (PROG) (AID 2283442; active means hit-call score of the fitted dose curve at least 0.9, where 1 is the maximum; inactive means score below 0.9;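 on AC50: human H295R adrenal cells primed with 10 µM forskolin before dosing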); conditions: actives raise or lower the signal
Summary of the method: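 H295R adrenal cells prestimulated 48 h with 10 uM forskolin, then exposed 48 h to test chemical in 0.1% DMSO. Progesterone in medium quantified by HPLC-MS/MS after MTBE extraction; viability checked by MTT in same wells.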

[14] = ATG_XTT_Cytotoxicity: Cytotoxicity Assessment in the Attagene TRANS-FACTORIAL HepG2 Assay (AID 2283584)
Summary of the method: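 HepG2 cells transiently transfected with GAL4-UAS multiple reporter units, dosed 24 h; cytotoxicity read by XTT as loss of signal versus DMSO baseline.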

[15] = TOX21_p53_BLA_p2_viability: Viability Assessment in the Tox21 HCT-116 p53 Agonism Beta-lactamase Assay, Phase 2 (AID 2283591);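 further: compound exposure lasted 16 h at 37 °C; actives lower the ATP signal meaning cytotoxicity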
Summary of the method: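 Cytotoxicity readout: CellTiter-Glo ATP luminescence, 30 min at room temperature, after the beta-lactamase read. Cells were HCT116 exposed 16 h at 37C to compounds pin-transferred at 217-fold dilution from DMSO stocks.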

[16] = CEETOX_H295R_ANDR: CeeTox H295R High-throughput Steroidogenesis Assay for Androstenedione (ANDR) (AID 2283436; active means hit-call score of the fitted dose curve at least 0.9, where 1 is the maximum; inactive means score below 0.9); conditions: actives raise or lower the signal
Summary of the method: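 Medium from 48 h chemical-treated H295R adrenal cells was extracted with MTBE and androstenedione measured by LC-MS/MS. Activity was fit in both directions relative to DMSO. Cytotoxic concentrations were re-tested after dilution until MTT viability reached ≥70%.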

[17] = CEETOX_H295R_TESTO: CeeTox H295R High-throughput Steroidogenesis Assay for Testosterone (TESTO) (AID 2283457; active means hit-call score of the fitted dose curve at least 0.9, where 1 is the maximum; inactive means score below 0.9); conditions: actives raise or lower the signal
Summary of the method: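 H295R adrenal cells, passage ≤10, exposed to chemicals for 48 h. Testosterone in medium measured by MTBE extraction and HPLC-MS/MS against a 7-point standard curve. Bidirectional fit versus DMSO; MTT viability checked in the same wells.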

[18] = molecular target: Retinoic acid receptor RXR-alpha (Homo sapiens) (UniProt P19793); experiment: OT_NURR1_NURR1RXRa_1440: Odyssey Thera (OT) 24-hour HEK293T Protein Complementation Assay for Nurr1/retinoid X receptor (RXR) (AID 2283386)
Summary of the method: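 Steps: fragment-tagged Nurr1 and RXRα expressed in HEK293T; compounds added; after 24 h, complemented reporter quantified by fluorescence intensity; signal increase over DMSO fitted as the single endpoint.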

Measured: AC50

Chain of Retinoic acid receptor RXR-alpha (Homo sapiens) (P19793 whole entry, looked up, the tested form may be a part): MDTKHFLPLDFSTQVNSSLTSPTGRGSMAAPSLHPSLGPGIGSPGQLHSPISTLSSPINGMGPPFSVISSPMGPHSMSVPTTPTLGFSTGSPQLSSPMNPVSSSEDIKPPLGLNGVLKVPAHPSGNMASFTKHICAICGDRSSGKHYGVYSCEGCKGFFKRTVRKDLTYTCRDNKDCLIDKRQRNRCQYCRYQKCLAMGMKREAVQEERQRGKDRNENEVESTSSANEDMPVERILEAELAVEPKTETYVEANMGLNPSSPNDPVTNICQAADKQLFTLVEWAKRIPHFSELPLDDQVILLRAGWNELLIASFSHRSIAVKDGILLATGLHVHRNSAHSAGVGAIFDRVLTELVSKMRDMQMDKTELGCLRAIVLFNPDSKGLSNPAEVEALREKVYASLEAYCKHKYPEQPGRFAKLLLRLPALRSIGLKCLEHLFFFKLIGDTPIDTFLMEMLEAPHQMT
Chain of Peroxisome proliferator-activated receptor gamma (Homo sapiens) (P37231 whole entry, looked up, the tested form may be a part): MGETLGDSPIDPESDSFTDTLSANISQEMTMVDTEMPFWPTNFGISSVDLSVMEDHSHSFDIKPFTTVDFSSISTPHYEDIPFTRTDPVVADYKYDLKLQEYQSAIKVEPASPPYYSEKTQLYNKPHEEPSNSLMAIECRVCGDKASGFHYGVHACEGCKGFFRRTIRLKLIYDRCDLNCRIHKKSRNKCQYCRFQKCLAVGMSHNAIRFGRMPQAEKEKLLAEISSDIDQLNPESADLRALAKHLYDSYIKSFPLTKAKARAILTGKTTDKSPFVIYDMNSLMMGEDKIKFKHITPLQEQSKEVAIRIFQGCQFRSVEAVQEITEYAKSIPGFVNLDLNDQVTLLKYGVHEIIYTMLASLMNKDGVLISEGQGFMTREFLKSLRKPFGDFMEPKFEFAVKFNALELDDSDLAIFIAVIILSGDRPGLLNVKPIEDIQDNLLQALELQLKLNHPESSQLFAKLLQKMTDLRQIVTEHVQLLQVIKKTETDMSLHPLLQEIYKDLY
Chain of Estrogen receptor (Homo sapiens) (P03372 whole entry, looked up): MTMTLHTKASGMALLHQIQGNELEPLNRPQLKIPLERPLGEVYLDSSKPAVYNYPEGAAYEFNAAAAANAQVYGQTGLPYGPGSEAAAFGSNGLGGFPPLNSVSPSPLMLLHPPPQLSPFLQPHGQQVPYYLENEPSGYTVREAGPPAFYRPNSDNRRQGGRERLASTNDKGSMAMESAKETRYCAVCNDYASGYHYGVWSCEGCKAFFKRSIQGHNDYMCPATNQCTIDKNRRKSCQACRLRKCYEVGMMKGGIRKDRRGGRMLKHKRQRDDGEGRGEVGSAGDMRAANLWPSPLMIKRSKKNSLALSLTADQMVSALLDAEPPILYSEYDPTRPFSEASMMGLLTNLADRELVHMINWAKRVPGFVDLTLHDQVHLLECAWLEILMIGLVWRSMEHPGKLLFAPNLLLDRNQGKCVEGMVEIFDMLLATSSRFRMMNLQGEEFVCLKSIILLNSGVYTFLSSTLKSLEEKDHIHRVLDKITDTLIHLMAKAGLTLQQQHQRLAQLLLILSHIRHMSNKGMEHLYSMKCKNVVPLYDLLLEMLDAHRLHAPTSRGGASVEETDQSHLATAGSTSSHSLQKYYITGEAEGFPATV

O=C(C=Cc1ccccc1)OCc1ccccc1
active: [6] 50 µM | [7] 50 µM | [8] 36.2 µM | [13] 14.6 µM
not listed: [16] | [17] | [18]
inactive: all other assays above

O=C(Nc1ccccc1SSc1ccccc1NC(=O)c1ccccc1)c1ccccc1
inactive: [5] | [6] | [7] | [8] | [9] | [10] | [11] | [12] | [13]

CC(=O)OC(C)C
inactive: [1] | [2] | [3] | [4] | [14] | [15]

CC1=NN(c2cc(S(=O)(=O)O)ccc2Cl)C(=O)C1N=Nc1ccccc1 (stereo unspecified)
inactive: [1] | [3] | [4] | [14]

CCCc1ccc(OC)cc1
inactive: [1] | [3] | [4] | [14]

CO[Si](CCC1CCC2OC2C1)(OC)OC (stereo unspecified)
inactive: [5] | [6] | [7] | [16] | [8] | [9] | [10] | [13] | [17] | [14]

C=CC(C)(CCC=C(C)C)OC(=O)C(C)C (stereo unspecified)
inactive: [14]

O=S1(=O)OC(c2ccc(O)cc2)(c2ccc(O)cc2)c2ccccc21
inactive: [1] | [18] | [3] | [4]

Cc1ccc(C(C)c2ccc(C)c(C)c2)cc1C
active: [2] 83.5 µM | [18] 76.4 µM | [6] 42.5 µM | [7] 31.9 µM | [13] 40.9 µM
not listed: [3] | [15] | [16] | [17]
inactive: all other assays above

O=C(c1ccccc1)C1CCC1
inactive: [1] | [2] | [3] | [4]

O=S(=O)(O)c1ccccc1C=Cc1ccc(-c2ccc(C=Cc3ccccc3S(=O)(=O)O)cc2)cc1
active: [18] 66.8 µM
inactive: [2] | [3] | [4] | [15]

C1=Cc2ccccc2C1
inactive: [1] | [18] | [3] | [4] | [14]
